# From PubChem BioAssay (Tox21)
# Records with an inconclusive call do not appear. Activity calls are given as the source filed them. The call rests on the fitted dose curve; in most records, active means well fitted cell-killing curve with a large enough effect in the repeat runs; inconclusive means weak or mixed curves, or effect the other way; inactive means flat fitted curve, though single readings scatter.
# Assay: cAMP Responsive Elements (CRE) small molecule agonists, cell-based qHTS assay: qHTS cell viability counter screen (AID 2060914); further: nearly all actives have a fitted effect of over 50% in size
# Conditions: CRE-bla HEK293T viability, CellTiter-Glo luminescence, 5 h; series mostly up to 92.4 µM; activity change, negative = cytotoxicity: at the top concentration
# Procedure, shortened: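 Cytotoxicity was measured as ATP luminescence (CellTiter-Glo, 30 min at room temperature) in the same wells as the CRE-bla FRET read-out. HEK293T CRE-bla cells had 3 h compound exposure at 37C/5% CO2.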
# On the % scale 0 is the no-effect control and ±100 the full control effect; potency means the concentration at half of the fitted maximal effect.
Compound,"activity change, negative = cytotoxicity",Potency
Cc1ccc(Cl)c(Nc2ccccc2C(=O)O)c1Cl,7.11% [at 42.5 µM] (inactive),
COc1ccc(N=Nc2cc(C)c(N=Nc3ccc(S(=O)(=O)O)cc3)cc2OC)cc1,-2.39% (inactive),
O=[N+]([O-])c1ccccc1CCO,-3.8% (inactive),
O=C(O)C(Cc1cc(I)c(O)c(I)c1)c1ccccc1 (stereo not drawn),2.89% [at 42.5 µM] (inactive),
CCCCCCCCCCCCCOC(=O)CCSCCC(=O)OCCCCCCCCCCCCC,-4.92% [at 18.9 µM] (inactive),
c1ccc(-c2ccccn2)nc1,15% (inactive),
C1=CCC2CC=CC2C1 (stereo not drawn),1.09% (inactive),
CN1N=C(C(N)=O)CCC1=O,3.85% [at 42.5 µM] (inactive),
O=C(Nc1ncc([N+](=O)[O-])s1)c1cccs1,,11.9 µM (active)
NC(=O)c1cc[n+](CC2=C(C(=O)[O-])N3C(=O)[C@@H](NC(=O)Cc4cccs4)[C@H]3SC2)cc1,6.86% [at 42.5 µM] (inactive),
CC(C)(c1ccccc1)c1ccccc1,0.525% (inactive),
CCN1CCCC1CNC(=O)c1cc(S(=O)(=O)CC)c(N)cc1OC (stereo not drawn),6.14% [at 42.5 µM] (inactive),
Nc1ccccc1[N+](=O)[O-],-0.663% (inactive),
CCOC(=O)CC1(C)OCC(C)O1 (stereo not drawn),8.07% (inactive),
CC(=O)OC/C=C(\C)CC/C=C(\C)CCC=C(C)C,,inactive
S=P(N1CC1)(N1CC1)N1CC1,-2.01% (inactive),
CC(C)(C)NCC(O)COc1cccc2c1C[C@H](O)[C@H](O)C2 (stereo partly drawn),1.19% [at 42.5 µM] (inactive),
Cc1ccsc1C(=CCCN1CCC[C@@H](C(=O)O)C1)c1sccc1C,4.1% [at 42.5 µM] (inactive),
c1ccc(Nc2ccccc2)cc1,,inactive
CC(O)COc1ccccc1 (stereo not drawn),,inactive
CC(S)C(=O)NCC(=O)O (stereo not drawn),10.7% [at 42.5 µM] (inactive),
NC(CO)C(=O)NNCc1ccc(O)c(O)c1O (stereo not drawn),6.77% [at 42.5 µM] (inactive),
CCCCN(CCO)CCCC,-21.3% (inactive),
